Source: PubChem
proKLK7 act – activators of human kallikrein-7 zymogen; AID 652039; activation, % at 7 µM; purified proKLK7, EDANS-DABCYL substrate fluorescence; 100% is mature enzyme control, 0% vehicle; hit rate 0.9% among 370,000;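 active = activation above the mean of all tested compounds plus 3 SD, computed per campaign excluding outliers beyond control limits, cut at about 13% in these data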
Target sequence (P49862 whole entry, looked up): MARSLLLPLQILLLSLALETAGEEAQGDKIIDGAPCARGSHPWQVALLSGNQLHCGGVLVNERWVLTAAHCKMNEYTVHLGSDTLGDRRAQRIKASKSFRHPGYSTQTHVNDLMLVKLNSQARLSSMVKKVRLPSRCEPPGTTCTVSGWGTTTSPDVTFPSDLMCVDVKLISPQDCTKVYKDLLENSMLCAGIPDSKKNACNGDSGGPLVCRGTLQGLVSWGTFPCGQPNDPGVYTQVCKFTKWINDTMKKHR
AHR act – activates the human aryl hydrocarbon receptor; AHR-responsive luciferase reporter cells, luminescence; P35869; activation, % at 5 µM; hit rate 2.5% among 320,000; in the data active = activation above about 47%;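 note: 0% = vehicle wells and 100% = reference agonist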
rCAG RNA binder – molecules binding r(CAG) RNA repeats | r(CAG) RNA repeat, TO-PRO-1 dye displacement fluorescence | hit rate 1.3% among 370,000 | AID 651821 | inhibition, % at 3 µM;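 active = inhibition above the plate cutoff, the mean of all test compounds on that plate plus 3 SD, cut at about 35% in these data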;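 note: 0% = DMSO alone and 100% = 100 µM mitoxantrone as full dye displacement; higher means more dye released from RNA so lower well fluorescence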
ADAM10 inh – inhibits human ADAM10; AID 720582; hit rate 0.62% among 370,000; O14672; inhibition, % at 7 µM; recombinant ADAM10, EDANS/DABCYL FRET peptide cleavage, 3 h;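 active = inhibition above a per-campaign cutoff equal to the mean of compounds falling between control-based bounds plus 3 SD, cut at about 20% in these data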;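 note: 0% = DMSO wells while the 100% control is not disclosed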
ADAM17 inh – inhibitors of human ADAM17. P78536. recombinant ADAM17, EDANS/DABCYL FRET peptide cleavage. inhibition, % at 6.95 µM. hit rate 0.83% among 370,000. AID 720648;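 active = inhibition above the mean of compounds lying between control limits plus 3 SD, set per campaign, cut at about 8.5% in these data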;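 note: 0% = DMSO-only wells as the low control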
NR3A LBD binder – NR3A (human) ligand-binding domain modulation; NR3A LBD differential scanning fluorimetry, Tm shift; 0% = protein alone, 100% = glycine-bound protein; hit rate 2.5% among 340,000; Tm shift relative to glycine control, % at 25 µM;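 active = melting temperature shift of at least 10% of the positive control shift, at one fixed dose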
* hit, by the source's call; · = no result shown; ! = not confirmed by another sample. Sampled rows, rich in hits. Any-hit rate of the full collection: about 7%.

SMILES | proKLK7 act | AHR act | rCAG RNA binder | ADAM10 inh | ADAM17 inh | NR3A LBD binder
Cc1ccnc(SCCn2c(N3CCC(C)CC3)nc3c2c(=O)[nH]c(=O)n3C)n1 | 0 | · | -1 | -10 | -4 | 13*
CC(Oc1ccccc1)c1ccnc2nc(/N=C/N(C)C)nn12 (configuration not stated) | 4 | 3 | -2 | -65 | -22 | 1
Cc1cc(C(=O)CN2C(=O)c3ccccc3C2=O)c(C)n1C1CC1 | 0 | 1 | -1 | 4 | -5 | 17*
CCN1C(=O)C(CC(=O)Nc2ccc(OC)cc2)N(CCc2ccc(F)cc2)C1=S (configuration not stated) | 0 | 2 | 2 | 13 | 4 | 5
CC1(C(=O)NS(=O)(=O)c2ccccc2Cl)CCN1C(=O)Cc1ccccc1Cl (configuration not stated) | 0 | · | 10 | -5 | 6 | ·
O=C(Nc1nc2ccccc2s1)Nc1ccc(F)cc1F | 0 | 71* | 7 | -5 | -3 | -3
CN(C)c1ccc(-c2nc3ccccn3c2/N=C/c2ccc(Br)cc2)cc1 | -28 | 47* | 0 | -209 | -71 | 24*
CCc1nnc(NC(=O)CSc2sc3c(O)cc(=O)[nH]c3c2C#N)s1 | -1 | 7 | 57* | -19 | -10 | -2
O=C(N/N=C/c1ccc2c(c1)OCO2)c1cc2ccccc2o1 | 0 | 69* | 1 | -3 | -4 | 1
CCN1CCN(S(=O)(=O)c2ccc(Cl)c(C(=O)N(C)CCOc3ccc(Cl)cc3)c2)CC1 | 0 | 1 | -3 | 2 | -3 | 0
COc1cccc(/C=N/NC(=O)c2ccc(OCc3cccc(Br)c3)cc2)c1 | -1 | 23 | 5 | 3 | 2 | 29*
Cc1ccc(NC(=S)Nc2ccc(OC(F)F)c(Cl)c2)cc1Cl | 0 | -1 | 4 | 3 | 0 | 38*
CCc1ccc(CCNC(=O)OC2CC3CC2[C@H]2CCCCN2C3)cc1 (some centres not stated) | 0 | · | 3 | -2 | 2 | ·
CSc1nc(N)nc(SCC(=O)Nc2cccc(F)c2)c1C#N | 2 | 6 | 10 | 5 | -2 | 26*
O=C(COc1ccccc1[N+](=O)[O-])Nc1ccccc1N1CCCC1 | 0 | 19 | -2 | 10 | 2 | 16*
N#CC1=C(N)SC(N)=C(C#N)C1CCc1ccccc1 | 0 | 86* | 25 | -30 | -9 | 3
COc1ccc(NC(=O)C23CC4CC(C2)CC(n2cnc(Br)n2)(C4)C3)cc1Cl | 0 | 51* | 2 | 3 | -2 | -4
CCCC[C@H]1C2CC(OC(=O)Nc3ccccc3C(F)(F)F)C(C2)[C@H]2CCCCN21 (some centres not stated) | 0 | · | 2 | -4 | -3 | ·
CCS(=O)(=O)Nc1ccc(-c2cc(-c3ccccc3)c3cc(C)ccc3n2)cc1 | -3 | 0 | 13 | -79 | -18 | 10*
COc1ccc(C)cc1N(C(=O)c1ccc(F)cc1)c1nc2ccccc2s1 | 0 | 33 | -1 | 5 | 2 | 11*
CCOC(=O)CSc1nsc(SCC(=O)OCC)c1C#N | 0 | 7 | -5 | 1 | -2 | 1
CCOC(=O)c1c(-c2ccc(C)o2)csc1NC(=S)NC(=O)c1ccccc1Br | 0 | 2 | 28 | 15 | 7 | 3
CC(=O)c1cc2c(cc1N/C(=N/S(=O)(=O)c1ccccc1)c1ccc(Cl)cc1)OCO2 | 0 | 94* | 0 | -3 | 0 | -12
Cc1ccc(N=Nc2ccc3ccccc3c2O)cc1 | 0 | 53* | -3 | -6 | -7 | -8
COC(=O)C1Cc2c([nH]c3ccccc23)C2CCC(=O)N12 (configuration not stated) | -2 | · | 14 | -86 | -28 | ·
SMILES | proKLK7 act | AHR act | rCAG RNA binder | ADAM10 inh | ADAM17 inh | NR3A LBD binder
COC(=O)C1=C(C)N(Cc2cccc(C(F)(F)F)c2)C(=NCC2CC2)NC1c1cccc(Cl)c1 (configuration not stated) | 0 | · | 8 | -2 | -3 | ·
O=C(O)CCc1nc2cc(C(F)(F)F)ccc2n(Cc2ccccc2)c1=O | 1 | 2 | 8 | -20 | -7 | -1
Cc1cnc(C(=O)Nc2cccc(-c3nnc4n3CCCCC4)c2)cn1 | 0 | 14 | -6 | -9 | -5 | -2
Fc1ccc(CNC(=S)Nc2cccc(C(F)(F)F)c2)cc1 | 0 | 5 | 2 | 0 | 5 | 7
N#Cc1c(Nc2ccccc2)sc(C(=O)C2CC2)c1N | 0 | 49* | 2 | 4 | 0 | 0
C#Cc1cccc(NC(=O)c2ccc3c(c2)C(=O)N(Cc2cccnc2)C3=O)c1 | 0 | 57* | 5 | 10 | 2 | -5
COc1ccc(OC)c(S(=O)(=O)Oc2ccc(N)c3ccccc23)c1 | 0 | 61* | 14 | -8 | -3 | -2
C#CCNC(=O)C1=C[C@@H](c2cn(C(C)=O)c3ccccc23)C[C@@H](OCCCCO)O1 | 0 | 65* | 2 | -27 | -11 | -1
O=[N+]([O-])c1cccc(-c2noc(-c3cccs3)n2)c1 | 0 | 26 | -3 | -7 | -5 | 0
Nc1nc(OCC2CCCCC2)c2[nH]cnc2n1 | 1 | 56* | 3 | 2 | -1 | 0
Cc1c(C(=O)Nc2cccc(C(F)(F)F)c2)oc2ccc(S(=O)(=O)N3CCOCC3)cc12 | 0 | 1 | -1 | -8 | -3 | 25*
COc1ccccc1OCc1nc(C#N)c(N2CCCC2)o1 | 0 | 65* | -3 | 3 | -1 | 1
CC(=C\C=O)/C(C)=C/CC[C@@H]1O[C@@H]2C[C@@H]3O[C@](C)(C[C@H]4C[C@H](O)[C@@H]5O[C@@H]6C[C@H](O)[C@@H](C)O[C@@]6(C)CC[C@H]5O4)[C@@H](O)CC[C@@]3(C)O[C@H]2[C@@H](O)[C@@H]1C | · | · | · | -7 | -8 | ·
O=c1c2ccccc2c(/C=N/c2ncn[nH]2)c(O)n1Cc1ccccc1 | -3 | 13 | 16 | -465 | -123 | 15*!
O=C(Nc1nc(-c2cccc3ccccc23)cs1)c1cnccn1 | 0 | 49* | 5 | -6 | 2 | -2
O=C(Nc1ccc(NC(=O)c2ccccc2F)cc1)c1cccs1 | 5 | -4 | 5 | -24 | -10 | 22*
CC1(C(=O)Nc2ccc(F)cc2F)CCN1C(=O)CCC1CCCC1 (configuration not stated) | 0 | · | -1 | 2 | 6 | ·
O=C(CCl)Nc1c(C(=O)Nc2ccc3c(c2)OCCO3)oc2ccccc12 | 1 | 23 | 2 | -10 | -10 | -2
CCOC(=O)N/N=C/c1c(C)nn(-c2cccc(C(F)(F)F)c2)c1Cl | 0 | -2 | -2 | 1 | -1 | -4
COc1ccc(C(=O)C[n+]2ccc3c(c2)nc(Cc2ccccc2)n3C)cc1 | 0 | · | 7 | -6 | -3 | ·
CCCCCCC(=O)NC1CCCCN(C)C1=O (configuration not stated) | 0 | · | 1 | 1 | 0 | ·
Cc1ccc(/C=C2\SC(=S)N(Cc3ccccc3)C2=O)o1 | -1 | 0 | 29 | 4 | -1 | -3
Cc1ccc(OCC(=O)NNC(=O)c2ccc(NC(=O)C3CC3)cc2)c(C)c1 | 0 | 15 | -4 | -4 | -6 | 28*
